We go through 33 compounds from PubChem BioAssay (NCATS).

Records with an inconclusive call do not appear. Calls of active or inactive are those of the source. Unless noted, calls come from the whole dose curve.

Assay [1] in a line: qHTS drug screen for cell cycle checkpoint inhibitors in PARPi-resistant BRCA-mutant ovarian cancer cell lines. (AID 1963452). Conditions: PEO1/OlaR viability, CellTiter-Glo luminescence, 96 h, stronger effect = lower value. In outline: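 PEO1, PEO4 and PEO1/OlaR ovarian cancer cells, 600 per well, exposed 96 h at 37C to a dilution series. Viability read by CellTiter-Glo luminescence, normalized to DMSO and empty wells; activity summarized as Z-AUC.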
(In general: In qHTS, concentration-response curves come from the screen itself.)

In assay [2] the target is Cytochrome P450 2C9 (Homo sapiens) (UniProt P11712). As to the kind of experiment: qHTS for inhibitors of CYP2C9 against the NCATS DSHEA and TCM libraries (AID 1919973; active = well fitted curve in the direction sought with a large enough effect; an effect the other way counts as inactive or inconclusive; note: potency is the fitted concentration of half-maximal effect). Particulars: recombinant CYP2C9 enzyme activity, luminescence; series mostly up to 34.1 µM. In outline:
(§1)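 Isoform-specific enzyme and substrate levels; enzyme-free wells as background. Reaction: 1x NADPH regenerating system, 30-45 min, room temperature, shielded from light; luminescent detection reagent added, 30 min.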

In assay [3] the target is Cytochrome P450 2C19 (Homo sapiens) (UniProt P33261). The experiment in a line: qHTS for inhibitors of CYP2C19 against the NCATS DSHEA and TCM libraries (AID 1919974; active = well fitted curve in the direction sought with a large enough effect; an effect the other way counts as inactive or inconclusive;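 note: luminescence from luciferin released by CYP2C19 oxidation of a pro-luciferin substrate; potency is the fitted concentration of half-maximal effect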). Particulars: CYP2C19 enzyme inhibition, luminescence qHTS; series mostly up to 34.1 µM. In outline:
as §1

A short description of assay [4]: KB-3-1 P-gp reporter qHTS against the NCATS DSHEA and TCM libraries (AID 1919975; active = well fitted curve in the direction sought with a large enough effect; an effect the other way counts as inactive or inconclusive; note: 0% is about no effect). Conditions: KB-3-1 parental cells, CellTiter-Glo luminescence viability, 72 h; series mostly up to 26.1 µM. In outline:
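Cell viability qHTS: 500 KB-3-1 cells/well, substances in titration, ~72 h, 37C; luminescent CellTiter-Glo read.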

The nature of assay [5]: qHTS Counterscreen for compound interference against the NCATS DSHEA and TCM libraries (AID 1919978; active = well fitted curve in the direction sought with a large enough effect; an effect the other way counts as inactive or inconclusive;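 note: compounds preincubated with 1 µM D-luciferin or buffer before detection reagent; % of control where 0% means no effect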). Conditions: firefly luciferase detection reagent interference, luminescence. In outline:
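Interference check: test samples were incubated with D-luciferin (final 1 uM) or buffer only for 15 min, room temperature, in a qHTS titration up to 39.8 uM, then developed with detection reagent and read by luminescence.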

A short description of assay [6]: Dual reporter qHTS for agonist of Pregnane X Receptor (hPXR) against the NCATS DSHEA and TCM libraries: Fluorescence readout (AID 1920058; active = well fitted curve in the direction sought with a large enough effect; an effect the other way counts as inactive or inconclusive; note: 0% is about no effect). Particulars: PXR dual reporter cells; series mostly up to 40 µM. The essentials:
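In this qHTS counter-read, reporter-bearing HepG2 cells in charcoal-stripped serum received substances for approximately 24 h before viability was assessed fluorometrically with CellTiter-Fluor.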

Assay [7] concerns the target Nuclear receptor subfamily 1 group I member 2 (Homo sapiens) (UniProt O75469). As to the kind of experiment: Dual reporter qHTS for antagonist of Pregnane X Receptor (hPXR) against the NCATS DSHEA and TCM libraries: Luminescence Readout (AID 1920060; active = well fitted curve in the direction sought with a large enough effect; an effect the other way counts as inactive or inconclusive;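 note: HepG2 cells carrying hPXR luciferase reporter stimulated with rifampicin at 2 µM; 0% is about no effect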). Conditions: hPXR dual reporter cells, luciferase luminescence, antagonist mode; series mostly up to 40 µM. In outline:
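HepG2 hPXR-Luc, 2000 cells/well, charcoal-stripped FBS medium; 5 h attach; RIF 2 uM final; 24 h 37C/5% CO2; CellTiter-Fluor 1 h, fluor 405/540; ONE-Glo 30 min RT, lum.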

The mark [8] stands for this setting: measured here: PEO1 parental Z-AUC.

Sequence of Nuclear receptor subfamily 1 group I member 2 (Homo sapiens) (O75469 whole entry, looked up): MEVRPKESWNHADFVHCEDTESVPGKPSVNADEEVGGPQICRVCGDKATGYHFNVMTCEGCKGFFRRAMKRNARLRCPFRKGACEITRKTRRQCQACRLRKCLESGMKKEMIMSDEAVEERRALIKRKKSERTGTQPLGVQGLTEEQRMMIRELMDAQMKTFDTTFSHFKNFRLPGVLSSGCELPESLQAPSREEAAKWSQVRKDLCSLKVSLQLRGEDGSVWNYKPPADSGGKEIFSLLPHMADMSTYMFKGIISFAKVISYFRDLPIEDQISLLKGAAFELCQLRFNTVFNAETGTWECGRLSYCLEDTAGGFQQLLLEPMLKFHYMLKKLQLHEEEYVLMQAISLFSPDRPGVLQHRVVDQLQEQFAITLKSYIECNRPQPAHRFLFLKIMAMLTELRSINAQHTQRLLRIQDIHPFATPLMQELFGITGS
Sequence of Cytochrome P450 2C9 (Homo sapiens) (P11712 whole entry, looked up, canonical isoform): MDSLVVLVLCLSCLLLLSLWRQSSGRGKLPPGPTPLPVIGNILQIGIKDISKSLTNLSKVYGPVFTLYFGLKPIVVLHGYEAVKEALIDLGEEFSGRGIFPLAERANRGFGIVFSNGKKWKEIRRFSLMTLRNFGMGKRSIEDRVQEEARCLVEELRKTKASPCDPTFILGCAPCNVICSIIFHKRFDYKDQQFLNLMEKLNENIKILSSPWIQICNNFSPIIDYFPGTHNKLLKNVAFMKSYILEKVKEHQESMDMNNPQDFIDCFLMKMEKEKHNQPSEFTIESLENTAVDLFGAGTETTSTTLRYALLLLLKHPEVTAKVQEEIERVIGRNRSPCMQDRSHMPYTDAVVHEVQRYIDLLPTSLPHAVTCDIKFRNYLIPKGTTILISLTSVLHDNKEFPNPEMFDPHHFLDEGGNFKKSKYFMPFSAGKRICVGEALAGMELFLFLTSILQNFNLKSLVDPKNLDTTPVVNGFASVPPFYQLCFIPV
Sequence of Cytochrome P450 2C19 (Homo sapiens) (P33261 whole entry, looked up): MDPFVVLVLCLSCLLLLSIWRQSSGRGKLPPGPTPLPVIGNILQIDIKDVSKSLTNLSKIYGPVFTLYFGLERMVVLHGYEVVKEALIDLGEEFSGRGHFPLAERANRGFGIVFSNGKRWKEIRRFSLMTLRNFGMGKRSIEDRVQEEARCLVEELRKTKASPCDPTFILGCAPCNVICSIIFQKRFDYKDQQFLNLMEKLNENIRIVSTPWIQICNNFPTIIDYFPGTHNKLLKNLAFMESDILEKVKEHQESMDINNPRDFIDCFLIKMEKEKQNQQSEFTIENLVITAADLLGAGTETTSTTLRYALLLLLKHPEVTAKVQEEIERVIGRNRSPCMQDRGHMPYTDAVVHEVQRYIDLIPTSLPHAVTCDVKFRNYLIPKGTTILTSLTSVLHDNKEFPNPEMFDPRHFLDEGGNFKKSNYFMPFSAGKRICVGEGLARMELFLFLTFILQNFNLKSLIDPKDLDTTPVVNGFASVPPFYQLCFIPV

For the compound `CN[C@@H](C)[C@H]1[C@H](O)C[C@@]2(C)[C@@H]3CC[C@H]4C(C)(C)[C@@H](NC)CC[C@@]45C[C@@]35CC[C@]12C`, the Z-AUC is 0.117 (inactive) in assay [1], 0.364 in assay [1] (setting [8]) and 0.673 in assay [1] (measured here: PEO4 Z-AUC).
As for `O=[N+]([O-])c1ccc(Nc2ccccc2-c2ccccc2)c2nonc12`, the Z-AUC is 0.186 (inactive) in assay [1], 0.785 in assay [1] (setting [8]) and 0.946 in assay [1] (measured here: PEO4 Z-AUC).
On to `OC(c1cc(C(F)(F)F)nc2c(C(F)(F)F)cccc12)C1CCCCN1` (stereo not given), for which the Z-AUC in assay [1] was 0.945 (inactive); in assay [1] (setting [8]), 0.285; in assay [1] (measured here: PEO4 Z-AUC), 0.429.
`O=C(CC12CC3CC(CC(C3)C1)C2)Nc1cccc2nc(NCCNCCO)ccc12`: the figures for the Z-AUC in assay [1], in assay [1] (setting [8]) and in assay [1] (measured here: PEO4 Z-AUC) were 0.783 (inactive), 0.506 and 0.728, respectively.
With `CNC(=O)c1c(-c2ccc(F)cc2)oc2cc(N(CCO)S(C)(=O)=O)c(C3CC3)cc12`, the Z-AUC in assay [1] is 0.51 (inactive); in assay [1] (setting [8]) it was 0.436; in assay [1] (measured here: PEO4 Z-AUC) it was 0.532.
Regarding `O=C(CO)N1CCC(c2[nH]nc(-c3ccc(Cl)cc3)c2-c2ccncn2)CC1`, the Z-AUC in assay [1] is -0.00709 (inactive); in assay [1] (setting [8]), 0.349; in assay [1] (measured here: PEO4 Z-AUC) it was 0.147.
For `COc1ccc(-c2oc3c(CC=C(C)C)c(O)cc(O)c3c(=O)c2O)cc1`, the Z-AUC in assay [1] was 0.707 (inactive); in assay [1] (setting [8]), 0.584; in assay [1] (measured here: PEO4 Z-AUC) it was 0.876.
On to `O=c1cc(-c2ccc(O)c(O)c2)oc2cc(O)cc(O)c12`, for which the Potency in assay [2] is 11.2 µM (active); in assay [3], 7.94 µM (active). The result in assay [4] and in assay [7] was inactive. For the same compound, the max response in assay [5] is -0.391% (inactive). For the same compound, in assay [6], the Potency result is “inactive”. In addition, the Z-AUC is 0.185 (inactive) in assay [1], 0.49 in assay [1] (setting [8]) and 0.398 in assay [1] (measured here: PEO4 Z-AUC).
On to `COC(=O)Nc1ccc(-c2nc(N3CCOCC3)c3cnn(C4CCN(C(=O)OC)CC4)c3n2)cc1`, for which the Z-AUC in assay [1] was 0.0604 (inactive); in assay [1] (setting [8]), -0.0911; in assay [1] (measured here: PEO4 Z-AUC), -0.355.
For `CN(C)c1ccc(-c2nc3ncc(Cl)c(N4CCN(CC(=O)Nc5nccs5)CC4)c3[nH]2)cc1` the same measures were -1.63 (inactive), -1.25 and -1.61.
With `CC(C)CNc1ccnc(NCc2csc(-c3ccccc3)n2)n1`, the Z-AUC in assay [1] was -1 (inactive); in assay [1] (setting [8]), -0.906; in assay [1] (measured here: PEO4 Z-AUC), -0.83.
For `CN(C)N=Nc1nc[nH]c1C(N)=O` the same measures were 1.39 (inactive), 0.491 and 0.792.
As to `Cc1c(C(=O)Nc2ccc(N3C[C@@H](C)O[C@@H](C)C3)nc2)cccc1-c1ccc(OC(F)(F)F)cc1`, the Z-AUC in assay [1] is 0.823 (inactive); in assay [1] (setting [8]) it was 1.06; in assay [1] (measured here: PEO4 Z-AUC) it was 0.91.
As for `N#Cc1ccc(Oc2ccc3c(c2)COB3O)cc1`, the Z-AUC in assay [1] is 0.18 (inactive); in assay [1] (setting [8]) it was 0.583; in assay [1] (measured here: PEO4 Z-AUC), 0.594.
On to `CC(C)(OCc1nn(Cc2ccccc2)c2ccccc12)C(=O)O`, for which the figures for the Z-AUC in assay [1], in assay [1] (setting [8]) and in assay [1] (measured here: PEO4 Z-AUC) were 1.03 (inactive), 1.11 and 1.54, respectively.
Consider `C[C@]12CC[C@@H]3c4ccc(O)cc4CC[C@H]3[C@H]1[C@@H](O)[C@@H](O)[C@H]2O`, for which the Z-AUC in assay [1] was 1 (inactive); in assay [1] (setting [8]), 0.841; in assay [1] (measured here: PEO4 Z-AUC) it was 0.542.
Consider `C[C@@H](N)c1ccc(C(=O)Nc2ccnc3[nH]ccc23)cc1`, for which the results for the Z-AUC in assay [1], in assay [1] (setting [8]) and in assay [1] (measured here: PEO4 Z-AUC) were 0.345 (inactive), 0.635 and 0.729, respectively.
Take `CCC(C)SSc1ncc[nH]1` (stereo not given): the Z-AUC in assay [1] is -1.01 (inactive); in assay [1] (setting [8]) it was -0.667; in assay [1] (measured here: PEO4 Z-AUC), -0.908.
Turning to `Cc1ccc(C2=Nc3ccc(Cl)cc3OC2)cc1`, the Z-AUC in assay [1] was 1.28 (inactive); in assay [1] (setting [8]) it was 0.878; in assay [1] (measured here: PEO4 Z-AUC), 0.727.
Regarding `CN1CC(=O)NC1=NC(=O)Nc1cccc(Cl)c1`, the figures for the Z-AUC in assay [1], in assay [1] (setting [8]) and in assay [1] (measured here: PEO4 Z-AUC) were 0.638 (inactive), 0.15 and 0.317, respectively.
For `NC(=O)c1ccc(N(C(N)=O)c2c(F)cccc2F)nc1-c1ccc(F)cc1F` the same measures were -0.305 (inactive), -0.387 and 0.295.
For the compound `CC(=O)NCCC(=O)N[C@@H](CCC(N)=O)C(=O)N[C@@H](CO)C(=O)N[C@@H](CCC(N)=O)C(=O)N[C@@H](CCC(N)=O)C(=O)N[C@H](C(=O)N[C@@H](Cc1ccccc1)C(=O)N[C@]1(C)CCCCCCC=CCCC[C@@](C)(C(=O)N[C@@H](CCC(N)=O)C(=O)N[C@@H](CC(N)=O)C(N)=O)NC(=O)[C@H](CC(C)C)NC(=O)[C@H](CC(C)C)NC(=O)[C@@H](CCCNC(=N)N)NC(=O)[C@H](Cc2c[nH]c3ccccc23)NC(=O)[C@H](CC(C)C)NC(=O)[C@H](CC(N)=O)NC1=O)[C@H](C)O`, the Z-AUC is -0.975 (inactive) in assay [1], -0.536 in assay [1] (setting [8]) and -0.428 in assay [1] (measured here: PEO4 Z-AUC).
With `Cc1ccc(S(=O)(=O)Nc2nc3ccccc3nc2Nc2ccc3nsnc3c2)cc1`, the values for the Z-AUC in assay [1], in assay [1] (setting [8]) and in assay [1] (measured here: PEO4 Z-AUC) were -0.8 (inactive), -0.564 and -0.705, respectively.
Consider `COc1cc(Nc2nc3ccccc3nc2NS(=O)(=O)c2ccc(NC(=O)c3ccc(C)c(OC)c3)cc2)cc(OC)c1`, for which the figures for the Z-AUC in assay [1], in assay [1] (setting [8]) and in assay [1] (measured here: PEO4 Z-AUC) were -0.848 (inactive), -0.462 and -0.582, respectively.
For `Cc1cc(-c2ncc(CC(=O)Nc3ccc(-c4cnccn4)cn3)cc2C)ccn1` the same measures were -1.15 (inactive), -0.663 and -0.646.
As to `CCCCCCCCCCCCCC(=O)N[C@H](CO)[C@H](O)c1ccc([N+](=O)[O-])cc1`, the Z-AUC in assay [1] was 1.33 (inactive); in assay [1] (setting [8]) it was 1.09; in assay [1] (measured here: PEO4 Z-AUC), 1.02.
For `COC(=O)N1CCN(Cc2cccc(NC(=O)Nc3ccc(C)nc3)c2F)CC1` the same measures were -0.162 (inactive), -0.204 and -0.622.
For `Cn1cnc(-c2cc3nccc(Oc4ccc(NC(=S)NC(=O)Cc5ccccc5)cc4F)c3s2)c1`, the figures for the Z-AUC in assay [1], in assay [1] (setting [8]) and in assay [1] (measured here: PEO4 Z-AUC) were -0.0485 (inactive), 0.327 and 0.301, respectively.
As to `CC1=C[C@@H]2[C@@H]([C@@H](O)C[C@@]3(C)[C@H]2C[C@@H](C)[C@]3(O)C(=O)CO)[C@@]2(C)Cc3cnn(-c4ccccc4)c3C=C12`, the values for the Z-AUC in assay [1], in assay [1] (setting [8]) and in assay [1] (measured here: PEO4 Z-AUC) were -1.56 (inactive), -0.109 and -1.25, respectively.
Regarding `NS(=O)(=O)c1ccc(Nc2nc(OCC3CCCCC3)c3[nH]cnc3n2)cc1`, the Z-AUC is -1.43 (inactive) in assay [1], -0.91 in assay [1] (setting [8]) and -1.12 in assay [1] (measured here: PEO4 Z-AUC).
Regarding `c1ccc(-c2oc3ncnc(NC[C@@H]4CCCO4)c3c2-c2ccccc2)cc1`, the Z-AUC is -1.81 (inactive) in assay [1], -0.438 in assay [1] (setting [8]) and -1.2 in assay [1] (measured here: PEO4 Z-AUC).
The corresponding values for `CCOc1ccccc1N=Nc1c(C)[nH]n(-c2nc(-c3ccccc3)cs2)c1=O` are 1.3 (inactive), 1.25 and 1.22.
In the case of `O=C(O)c1ccc(O)c2ncc(N3CCOCC3)cc12`, the Z-AUC in assay [1] was -0.152 (inactive); in assay [1] (setting [8]), -0.649; in assay [1] (measured here: PEO4 Z-AUC), -0.698.
